These results are taken from PubChem BioAssay (NCI).

Compounds without any hit were thinned out: in the full panel of roughly 83,000, 20% have a hit.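 How to read the values: 0–100, growth inhibition (40 = 60% inhibited); 0, no net growth; -100 to 0, cell death (-40 = 40% of starting cells died; -100 = all dead).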 Values without a mark were called inactive. Activity calls are given as the source filed them. How the source made its calls: active means growth percent below 10; inactive means the rest.

This assay concerns OVCAR-4 ovarian. As to the kind of experiment: NCI-60 one-dose screen, 48 h (100 = growth as untreated, 0 = no growth, -100 = all killed). The following applies: 10 µM unless noted.
`CCC1S/C(=N\N=C(/C)c2cccs2)N(c2ccccc2)C1=O` (stereo not given): the growth is 99.7%.

`COc1ccc2c(c1)/C(=C/c1c(-c3cc(OC)c(OC)c(OC)c3Br)nc3sccn13)C(=O)N2`: the growth is 100%.

On to `N#CC(C#N)=C(C#N)c1c[nH]c2ccccc12`, for which the growth is 73.5%.

As for `CNC(=O)NN`, the growth is 110%.

For `ClC1c2ccccc2CCc2ccccc21`, the growth was 85.9%.

As for `COc1ccc(-c2cc3ccc(N(C)C)cc3nc2N)c(F)c1`, the growth was 42.2%.

Consider `CCOC(=O)C(C)(CSSCC(C)(NC(=O)c1ccc2ccccc2c1)C(=O)OCC)NC(=O)c1ccc2ccccc2c1` (stereo not given), for which the growth was 104%.

With `COc1ccc(-c2cc(-c3nnc(SC/C(=N\O)c4ccccc4)n3-c3ccccc3)c3ccccc3n2)cc1`, the growth was 113%.

For `CC(=O)Nc1ccc([I+]c2ccc([N+](=O)[O-])cc2)cc1`, the growth is 90%.

`O=[N+]([O-])c1ccc(NS(=O)(=O)c2ccccc2)c2ccccc12`: the growth was 40.6%.

Consider `COc1ccc(-c2c(C#N)cnc(N)c2-c2nc3cc(C)c(C)cc3[nH]2)cc1`, for which the growth was 50.7%.

Consider `S=c1n(CNc2ccc(Cl)nn2)nc(-c2cc(Cl)cc(Cl)c2Cl)n1/N=C/c1ccc(Cl)cc1`, for which the growth is 87.5%.

Consider `Cc1ccc2c(c1)Nc1ccc(C)cc1C2(C)C`, for which the growth is 92.3%.

Consider `Clc1ccc2c(NCCNc3nc(Cl)nc4ccccc34)ccnc2c1`, for which the growth was -72% (active).

As to `CN1CCN(Cn2nc(-c3cc(Cl)cc(Cl)c3Cl)n(/N=C/c3ccc(Cl)cc3)c2=S)CC1`, the growth is 94.5%.
